37 compounds from PubChem BioAssay (NCI) can be followed below.

Values joined by “and” are separate entries in the source; they are usually repeats but may differ in a detail not shown here. Equal entries are not always repeated. About 83,000 compounds went through this panel and 20% of them were active in at least one assay; those are over-represented in the sample as a whole.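 Plates (96-well) were seeded with cells, treated with compound at one concentration, and incubated for 48 hours before percent growth was determined.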 Active and inactive are the calls of the source.

The first assay has as its system SW-620 colon. The assay is described as follows: NCI-60 one-dose screen, 48 h (100 = growth as untreated, 0 = no growth, -100 = all killed). The following applies: 10 µM. On the procedure:
Growth inhibition of the SW-620 human tumor cell line is measured as a screen for anti-cancer activity. Cells are grown in 96 well plates and exposed to the test compound for 48 hours. Compounds are tested at a single concentration, which is 10^-5 M for most compounds. The reported endpoint is percent growth (GI% or GIPRCNT), where numbers from 0 - 100% represent growth inhibition, and numbers from -100% - 0 represent cell death. For example, a value of 40 represents 60% growth inhibition. A value of 0 means no net growth occurred over the course of the experiment. A value of -40 indicates 40% of cells at the beginning of the experiment died by the end of the experiment. A value of -100 means all cells are dead at the end of the experiment.
NCI-60 Human Tumor Cell Lines Screen was performed using the standard one-dose NCI protocol, which is described in more detail at https://dtp.cancer.gov/discovery_development/nci-60/default.htm.
Compounds with GIPRCNT values below 10 were considered active. Activity score was based on GIPRCNT using the following formula: […]
Score is 0 for GIPRCNT values of 100 or above, 50 for GIPRCNT values of 0, and 100 for GIPRCNT values of -100.
Consider `O=C(O)c1sccc1O`, for which the growth is 93.3% (inactive).

With `CC(C)(C)c1cc(NC(=O)Cc2ccc(-c3cnc4cc(-c5cnn(CCN6CCOCC6)c5)ccc4n3)cc2)no1`, the growth was 15.5% (inactive).

On to `CC1(C)OB(c2ccc(Cn3cc(F)c(=O)[nH]c3=O)cc2)OC1(C)C`, for which the growth was 95.8% (inactive).

The same assay, now with this note: 10 µM unless noted.
As to `CC(=O)Nc1ccc(O)cc1`, the growth was 106% (inactive) and 108% (inactive) and 103% (inactive).

Regarding `CN(C)CCC(=O)c1ccc(Cl)cc1`, the growth is 103% (inactive) and 108% (inactive).

With `COc1cc(-c2nccc3cc4c(cc23)OCO4)cc(OC)c1OC`, the growth is 16.7% (inactive) and 17.5% (inactive).

With `Clc1nc(Oc2ccccc2)nc(-c2cn(-c3ccccc3)c3ccccc23)n1`, the growth is 12.4% (inactive).

Consider `CC1=C(/C=C/C(C)=C/C=C/C(C)=C/C(=O)O)C(C)(C)CCC1`, for which the growth was 111% (inactive) and 106% (inactive) and 116% (inactive).

With `CN1CCN(Cc2occc(=O)c2O)CCN(C)CCN(Cc2occc(=O)c2O)CC1`, the growth is 113% (inactive) and 15.6% (inactive).

`CCCCCn1sc(=O)n(Cc2ccc(CNC(=O)C(C)c3ccc(CC(C)C)cc3)cc2)c1=O` (stereo not given): the growth was 87.6% (inactive) and -73.1% (active).

For `O=C(O)c1cc(C(=O)O)cc([N+](=O)[O-])c1`, the growth is 107% (inactive).

As to `CN1C(=O)C(N=Nc2ccc([N+](=O)[O-])cc2)SC1=S` (stereo not given), the growth is 49% (inactive) and 60.3% (inactive).

Turning to `Nc1ccc2ccc(N)cc2c1`, the growth is 87.5% (inactive).

For `CCOc1ccc2cc(-c3nn(CC4CCN(C)CC4)c4ncnc(N)c34)ccc2c1`, the growth was 91% (inactive) and 65.6% (inactive).

`O=C1CCN(Cc2ccccc2)C(=S)N1`: the growth is 105% (inactive).

Turning to `O[C@H](c1cc(C(F)(F)F)nc2c(C(F)(F)F)cccc12)[C@@H]1CCCCN1`, the growth was 71% (inactive) and 74.1% (inactive).

Turning to `COc1ccc(Cn2c(NCCN=C(N)N)nc(=O)n(Cc3ccc(F)cc3)c2=O)cc1`, the growth was 101% (inactive) and 95.1% (inactive).

Consider `CNC(=O)c1cccnc1`, for which the growth was 106% (inactive).

Regarding `O=C(N/N=C/c1ccccc1)N/N=C/c1ccccc1`, the growth was 106% (inactive) and 96% (inactive).

Turning to `O=C(O)CCCCc1ccc([N+](=O)[O-])cc1`, the growth is 96.4% (inactive) and 116% (inactive).

`Cn1c(SSc2ccc(-c3cccnc3)n2C)ccc1-c1cccnc1`: the growth is 62.8% (inactive) and 11.1% (inactive).

For the compound `CNC(=O)c1ccc(C)c(-n2c(C)cc(OCc3ccc(F)cc3F)c(Br)c2=O)c1`, the growth was 79.9% (inactive) and 95.9% (inactive).

Consider `C#CCN(C)Cc1ccccc1`, for which the growth was 104% (inactive) and 103% (inactive).

Regarding `NC(=O)C1CC2C=CC1C2` (stereo not given), the growth is 96.2% (inactive) and 97.5% (inactive).

`O=C=NC(c1ccccc1)(c1ccccc1)c1ccccc1`: the growth is 107% (inactive).

In the case of `CC(C)C(=O)Nc1ccc([N+](=O)[O-])c(C(F)(F)F)c1`, the growth was 93.8% (inactive) and 96.5% (inactive).

Consider `CN(C)c1ccc(C(Cc2ccc3ccccc3n2)Cc2ccc3ccccc3n2)cc1`, for which the growth was 48.1% (inactive) and 79.3% (inactive).

Turning to `CO/N=C/C=C\C(=O)N/C=C/C[C@H]1/C=C/[C@H](O)/C=C\C=C\c2cccc(O)c2C(=O)O1`, the growth was 17.5% (inactive) and 8.83% (active).

On to `Cc1cc(O)c2c(c1)C(=O)c1cc(O)cc(O)c1C2=O`, for which the growth was 100% (inactive) and 97.3% (inactive).

As to `Oc1ccccc1C=NCC1CCC(CN=Cc2ccccc2O)CC1` (stereo not given), the growth is 47.4% (inactive).

In the case of `CC1(C)[C@@H](OC(=O)CCC(=O)O)CC[C@]2(C)[C@H]3C(=O)C=C4[C@@H]5C[C@@](C)(C(=O)O)CC[C@]5(C)CC[C@@]4(C)[C@]3(C)CC[C@@H]12`, the growth is 109% (inactive) and -37.2% (active).

On to `COc1ccc2nc(Cl)cc(C)c2c1`, for which the growth was 102% (inactive) and 122% (inactive).

On to `CCN(CC)CCOc1ccc(/C=N/Nc2nc3c([nH]2)c(=O)n(C)c(=O)n3C)cc1`, for which the growth is 108% (inactive) and 104% (inactive).

For the compound `O=[N+]([O-])c1ccccc1/C=N\Nc1ccccc1`, the growth was 95% (inactive) and 93.3% (inactive).

Consider `CCN(CC)CCC(CNc1c2ccc([N+](=O)[O-])cc2nc2cc(OC)c(OC)cc12)c1ccccc1` (stereo not given), for which the growth was 6.7% (active).

In the case of `O=CC(O)C(O)C(O)CO` (stereo not given), the growth is 107% (inactive) and 104% (inactive).

Regarding `CCN(CC)C(=S)SSC(=S)N(CC)CC`, the growth is 77.2% (inactive) and 109% (inactive).

Staying with this assay, now noted: 30 µM.
Regarding `CC(C)(C)c1cc(NC(=O)Cc2ccc(-c3cnc4cc(-c5cnn(CCN6CCOCC6)c5)ccc4n3)cc2)no1`, the growth was 18.8% (inactive).

Staying with this assay, now noted: 50 µM.
Regarding `CC1(C)OB(c2ccc(Cn3cc(F)c(=O)[nH]c3=O)cc2)OC1(C)C`, the growth is 34.2% (inactive).

The same assay, now with this note: 100 µM.
`O=C(O)c1sccc1O`: the growth is 24% (inactive).
